# Test results reported in PubChem BioAssay.
# Active and inactive are the calls of the source. Unless noted, the rule behind the calls is not given here.
# Tests used:
# [1] = compound effects on lung adenocarcinoma cell viability – A549, calcein-AM fluorescence, 48 h, basal, profiling panel (AID 1162); details: higher = more signal; note: test concentration not given here
# [2] = compound effects on differentiated 3T3-L1 adipocyte viability – cell-based, 3T3-L1 adipocytes, calcein-AM fluorescence, 48 h, basal, profiling panel (AID 1163); details: 3T3-L1 adipocytes viability, higher = more signal; note: test concentration not given here
# [3] = compound effects on hepatocellular carcinoma cell viability – HepG2, calcein-AM fluorescence, 48 h, basal, profiling panel (AID 1164); details: higher = more signal; note: test concentration not given here
# [4] = compound effects on multiple myeloma cell viability – MM1S, calcein-AM fluorescence, 48 h, basal, profiling panel (AID 1165); details: higher = more signal;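 note: viability of MM1S multiple myeloma cells under basal unstimulated conditions; test concentration not given here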
# [5] = calcein-AM signal in unstimulated myeloma cells – cell-based, calcein-AM fluorescence, 48 h, PK04 Diversity Set, profiling panel (AID 1166); details: RPMI8226 myeloma viability, higher = more signal;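 note: cells grown under basal conditions without added stimulus; test concentration not given here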
# [6] = JC-1 mitochondrial signal, unstimulated HepG2 cells – cell-based, JC-1 fluorescence, 24 h, 100 nL compound, profiling panel (AID 1167); details: HepG2 mitochondrial potential, higher = more signal; note: test concentration not given here
# [7] = JC-1 mitochondrial signal, unstimulated adipocytes – cell-based, JC-1 fluorescence, 3T3-L1 adipocytes, 24 h, 100 nL compound, profiling panel (AID 1168); details: JC-1 mitochondrial fluorescence, higher = more signal, called active from +8 up or from −8 down; note: test concentration not given here
# [8] = JC-1 mitochondrial signal, unstimulated myeloma cells – cell-based, JC-1 fluorescence, RPMI8226, 24 h, 100 nL compound, profiling panel (AID 1169); details: JC-1 mitochondrial potential fluorescence, higher = more signal; note: test concentration not given here
# [9] = JC-1 mitochondrial signal, unstimulated MM1S myeloma – cell-based, JC-1 fluorescence, 24 h, 100 nL compound, profiling panel (AID 1170); details: MM1S mitochondrial potential, higher = more signal; note: test concentration not given here
# [10] = resazurin metabolic signal in A549 cells – cell-based, resazurin fluorescence, 24 h, PK04 Diversity Set, profiling panel (AID 1171); details: A549 viability, higher = more signal, called active from +8 up or from −8 down; note: test concentration not given here
# [11] = resazurin metabolic signal in HepG2 cells – cell-based, resazurin fluorescence, 24 h, PK04 Diversity Set, profiling panel (AID 1172); details: HepG2 viability, higher = more signal; note: test concentration not given here
# [12] = budding yeast growth changes without added modifier – OD600, strain BY4716, 24 h, basal condition, primary screen (AID 1173); details: S. cerevisiae BY4716 growth, OD600, 24 h; higher = more signal, called active from +8 up or from −8 down
# [13] = viability profiling in MM1S myeloma cells – cell-based, resazurin fluorescence, basal, 24 h, PK04 Diversity Set, profiling panel (AID 1174); details: higher = more signal, called active from +8 up or from −8 down; note: test concentration not given here
# [14] = target: Dihydroorotate dehydrogenase (quinone), mitochondrial (Plasmodium falciparum (isolate 3D7)) (UniProt Q08210); test: inhibition of P. falciparum DHODH – biochemical, C-terminal His tag, absorbance 600 nm, primary screen (AID 1175); details: PfDHODH enzyme, DCIP absorbance 600 nm; higher = more signal, called active from +8 up or from −8 down;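 note: recombinant parasite enzyme with a five histidine tag at its C terminus; test concentration not given here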
# [15] = inhibition of PAO1 biofilm formation – strain PAO1, LB-PBS medium, absorbance 600 nm, primary screen (AID 1176); note: test concentration not given here; details: P. aeruginosa PAO1 growth/biofilm, A600, 12 h; higher = more signal
# [16] = growth modulation of vineyard yeast isolate – strain RM11-1a, OD600, basal, 24 h, primary screen (AID 1177);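 note: cultures grown under basal conditions with no added stressor; test concentration not given here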; details: S. cerevisiae RM11-1a growth, OD600, 24 h; higher = more signal, called active from +8 up or from −8 down
# [17] = growth of efflux-deficient E. coli DRC39 – strain DRC39, OD650, 24 h, E. coli filamentation inducers, primary screen (AID 1178);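 note: growth measured as culture turbidity by optical density at 650 nm; test concentration not given here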; details: E. coli DRC39 acrAB, higher = more signal, called active from +8 up or from −8 down
# [18] = growth of efflux-deficient E. coli DRC39 – strain DRC39, OD650, 48 h, E. coli filamentation inducers, primary screen (AID 1179);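 note: screen aims at cell division blockers that make cells filament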; details: E. coli DRC39 delta-acrAB growth, higher = more signal, called active from +8 up or from −8 down
# [19] = viability profiling in RPMI8226 myeloma cells – cell-based, resazurin fluorescence, basal, 24 h, PK04 Diversity Set, profiling panel (AID 1180); details: higher = more signal;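 note: RPMI8826 multiple myeloma cell line at 5000 cells per well; test concentration not given here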
# [20] = target: E3 ubiquitin-protein ligase XIAP (Homo sapiens) (UniProt P98170); test: small molecules binding XIAP protein – biophysical, small-molecule microarray, fluorescence 635 nm, primary screen (AID 1181); details: higher = more signal;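 note: score merges 667 nm emission and signal to noise over triplicate slides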
# E3 ubiquitin-protein ligase XIAP (Homo sapiens), sequence (P98170 whole entry, looked up): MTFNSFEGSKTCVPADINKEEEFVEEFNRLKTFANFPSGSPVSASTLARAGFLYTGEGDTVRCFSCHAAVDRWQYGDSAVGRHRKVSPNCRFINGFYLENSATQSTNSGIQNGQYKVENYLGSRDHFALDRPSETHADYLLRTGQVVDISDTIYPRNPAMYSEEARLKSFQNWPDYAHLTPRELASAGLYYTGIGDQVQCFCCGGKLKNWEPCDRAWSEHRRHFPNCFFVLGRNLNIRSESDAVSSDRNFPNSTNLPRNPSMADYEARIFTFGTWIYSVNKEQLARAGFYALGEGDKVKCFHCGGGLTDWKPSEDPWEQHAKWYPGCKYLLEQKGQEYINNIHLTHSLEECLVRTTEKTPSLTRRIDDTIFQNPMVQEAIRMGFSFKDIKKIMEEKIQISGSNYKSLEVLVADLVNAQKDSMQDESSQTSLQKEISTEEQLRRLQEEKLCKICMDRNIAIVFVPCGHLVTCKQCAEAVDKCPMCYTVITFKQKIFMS
# Dihydroorotate dehydrogenase (quinone), mitochondrial (Plasmodium falciparum (isolate 3D7)), sequence (Q08210 whole entry, looked up): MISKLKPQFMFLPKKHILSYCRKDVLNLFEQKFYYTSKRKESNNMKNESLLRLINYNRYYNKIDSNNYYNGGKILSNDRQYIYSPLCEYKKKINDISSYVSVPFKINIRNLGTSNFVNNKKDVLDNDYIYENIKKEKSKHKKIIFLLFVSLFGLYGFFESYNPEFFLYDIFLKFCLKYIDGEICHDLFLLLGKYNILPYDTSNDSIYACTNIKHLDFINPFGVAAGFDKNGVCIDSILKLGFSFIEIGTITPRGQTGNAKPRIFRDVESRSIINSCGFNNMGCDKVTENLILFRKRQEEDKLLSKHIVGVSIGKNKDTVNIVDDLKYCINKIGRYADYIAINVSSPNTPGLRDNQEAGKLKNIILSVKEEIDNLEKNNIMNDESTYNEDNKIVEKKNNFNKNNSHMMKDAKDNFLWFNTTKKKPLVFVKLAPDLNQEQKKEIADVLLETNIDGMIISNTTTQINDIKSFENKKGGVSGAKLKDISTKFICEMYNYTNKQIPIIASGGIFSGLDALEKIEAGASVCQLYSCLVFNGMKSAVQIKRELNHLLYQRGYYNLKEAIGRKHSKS
SMILES,z-score [1],z-score [2],z-score [3],z-score [4],z-score [5],z-score [6],z-score [7],z-score [8],z-score [9],z-score [10],z-score [11],z-score [12],z-score [13],composite z-score [14],z-score [15],z-score [16],z-score [17],z-score [18],z-score [19],composite z-score [20]
COC(=O)[C@@H]1CC[C@H](C)[C@@H](c2ccc(C)cc2)N1C(=O)c1ccc(C=NOCC[C@@H]2C=C[C@H](OC(C)=O)[C@@H](COC(C)=O)O2)cc1,-0.521,0.556,-1.13,-0.958,-1.32,-0.674,-1.67 (inactive),0.682,-0.136,0.154 (inactive),-0.574,1.76 (inactive),-0.761 (inactive),1.16 (inactive),0.888 (inactive),1.98 (inactive),0.667 (inactive),-0.62 (inactive),-0.337,-0.291
COc1cc(O)c(C(=O)C=Cc2ccc3c(c2)OCO3)c(OC)c1,-0.553,0.154,-0.932,-1.62,-1.36,-0.591,-0.646 (inactive),-0.23,-0.533,0.0731 (inactive),0.0215,1.12 (inactive),-0.307 (inactive),1.06 (inactive),1.2 (inactive),2.31 (inactive),-0.45 (inactive),-1.04 (inactive),-0.144,0.215
CCOC(=O)C1=NO[C@]2(C=C(Br)C3(OCCCO3)[C@H]3O[C@H]32)C1,-0.718,-0.188,-0.186,-0.986,-0.172,-1.04,-0.207 (inactive),0.157,0.199,0.0721 (inactive),-0.706,-0.175 (inactive),-0.734 (inactive),-0.671 (inactive),-0.646 (inactive),-0.847 (inactive),0.336 (inactive),0.645 (inactive),-0.549,0.201
CC(=O)O[C@H]1C2=CO[C@H](C)[C@H]3[C@H]4C5=C([C@H](O)[C@H]6O[C@H]6C5=O)[C@H](OC4C)[C@@]23C(=O)[C@@H]2O[C@@H]21 (stereo not given in full),-1.7,-0.827,-3.46,-3.43,-3.37,-3,0.12 (inactive),-0.871,-2.88,-2.43 (inactive),-1.75,0.0895 (inactive),-4.88 (inactive),-0.219 (inactive),1.09 (inactive),-0.464 (inactive),-0.262 (inactive),-0.267 (inactive),-3.5,-0.266
